Most compounds without a hit are left out; they make up all but 27% or so of the library.
Cav32 inh = human Cav3.2 channel inhibition, primary screen | actives 4% (n = 100,000) | B-score at 10 µM | AID 449739 | O95180 | Cav3.2-expressing cells, Fluo-4 calcium fluorescence FDSS; stronger effect = lower value;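 active = single-dose well whose peak fluorescence ratio is a statistical outlier from its plate by either plate-standardised score or position-corrected B-score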
CYP2C9 activ = activators of human CYP2C9; recombinant CYP2C9, luciferin-H conversion, luminescence; stronger effect = higher value; factor 1 = untreated enzyme, 0 = blocked; activation factor at 5 µM; actives 1.4% (n = 96,000);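 active = activation factor of 2 or more for CYP2C9 at a 5 µM dose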;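 also: 0 = sulfaphenazole-blocked wells and 1 = vehicle-only wells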
CYP2C19 activ = increases human CYP2C19 enzyme activity; P33261; recombinant CYP2C19, luciferin-H EGE luminescence; stronger effect = higher value; 0 = fully inhibited enzyme, 1 = untreated enzyme; activation factor at 5 µM; 96,000 tested, under 10 active; AID 1025;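 active = activation factor of at least 2 at 5 µM in the primary screen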;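 also: 0 = wells with 2.5 mM tranylcypromine and 1 = vehicle-only wells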
CYP2C19 inhib = blocks human cytochrome P450 2C19; CYP2C19 Supersomes, luciferin-H EGE luminescence, 30 min; inhibition, % at 5 µM; actives 21% (n = 96,000); P33261;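 active = CYP2C19 inhibition above a set limit at 5 µM in the primary screen, cut at about 50% in these data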;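 also: plate controls were negative control wells for no effect and 2.5 mM tranylcypromine positive control for full effect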
CYP2C9 inhib = blocks human cytochrome P450 2C9. actives 20% (n = 96,000). CYP2C9 Supersomes, luciferin-H conversion, luminescence. P11712. inhibition, % at 5 µM. AID 777;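 active = blocking of liver enzyme CYP2C9 beyond about 50% at 5 µM, limit read from the data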
The depositor's hits bear a star.

Cc1ccc(-c2nnc(SCc3ccc(C#N)cc3)n2Cc2ccco2)cc1 was read as Cav32 inh -3.3, CYP2C9 activ 0.7, CYP2C19 activ 0.9, CYP2C19 inhib 11 and CYP2C9 inhib 32.
`CCn1c(SCc2ccc(F)cc2)nnc1-c1nn(-c2ccccc2)ccc1=O` gave Cav32 inh 1.1, CYP2C9 activ 1.2, CYP2C19 activ 1.1, CYP2C19 inhib -9 and CYP2C9 inhib -21.
For COc1cc(C(=O)NC(=S)Nc2cccc(-c3cc4ccccc4oc3=O)c2)cc(OC)c1OC the results were Cav32 inh -0.082, CYP2C9 activ 0.3, CYP2C19 activ 0.8, CYP2C19 inhib 22 and CYP2C9 inhib 68*.
`CN(C)S(=O)(=O)c1cccc(COC(=O)C2=COCCO2)c1` gave Cav32 inh 0.55, CYP2C9 activ 0.6, CYP2C19 activ 0.5, CYP2C19 inhib 46 and CYP2C9 inhib 38.
COCCn1nnnc1C(c1ccccc1OC)N1CCc2ccccc2C1 (stereo unspecified) was read as Cav32 inh -0.38.
Cn1c(COc2ccccc2)nnc1SCc1cc(=O)[nH]c2ccccc12 was read as Cav32 inh 1.1, CYP2C9 activ 0.2, CYP2C19 activ 0.3, CYP2C19 inhib 72* and CYP2C9 inhib 77*.
Screening Cc1sc2ncnc(NCc3cccs3)c2c1C returned Cav32 inh -0.051, CYP2C9 activ 0.6, CYP2C19 activ 0.5, CYP2C19 inhib 52* and CYP2C9 inhib 42.
Screening CN1C(C(=O)NCC2CC2)CC2Cn3c(nc4cc(Cl)c(Cl)cc43)C21 (stereo unspecified) returned Cav32 inh 1.2.
For Fc1ccccc1/C=C1\CCCC2=C1Nc1nnnn1C2c1ccccc1F (stereo unspecified) the results were Cav32 inh 0.7, CYP2C9 activ 1.1, CYP2C19 activ 0.9, CYP2C19 inhib 9 and CYP2C9 inhib -6.
`COc1ccc(CNC(=O)C(c2ccc(C)cc2)N(Cc2cccs2)C(=O)c2ccc3c(c2)OCCO3)cc1` (stereo unspecified) gave CYP2C9 activ 0.5, CYP2C19 activ 0.3, CYP2C19 inhib 66* and CYP2C9 inhib 49.
COc1ccc(CC(NC(C)=O)C(=O)NC2CCN(C(=O)NCc3ccccc3)CC2)cc1OC (stereo unspecified) was read as Cav32 inh 0.0059, CYP2C9 activ 0.9, CYP2C19 activ 1, CYP2C19 inhib -4 and CYP2C9 inhib 8.
CC(C)COC(=O)c1ccc(NC(=O)C2C3CCC(C3)C2C(=O)O)cc1 (stereo unspecified) was read as Cav32 inh -0.84, CYP2C9 activ 1, CYP2C19 activ 0.9, CYP2C19 inhib 7 and CYP2C9 inhib -4.
`COc1ccc(C(C)(C)C)cc1S(=O)(=O)N1CCN(C)CC1` gave Cav32 inh 0.32, CYP2C9 activ 2*, CYP2C19 activ 0.8, CYP2C19 inhib 23 and CYP2C9 inhib -97.
`O=C(Nc1ccccc1C(=O)N1CCCC1)c1cccc(S(=O)(=O)N2CCCCCC2)c1` gave Cav32 inh -1.2, CYP2C9 activ 0.2, CYP2C19 activ 0.5, CYP2C19 inhib 54* and CYP2C9 inhib 80*.
Screening Cc1ccn2c(-c3csc(NCc4ccco4)n3)c(C)nc2c1 returned CYP2C9 activ 0.8, CYP2C19 activ 0.7, CYP2C19 inhib 25 and CYP2C9 inhib 19.
`O=C(Cn1cc(C(=O)c2ccco2)c2ccccc21)NC1CCCC1` gave Cav32 inh 1.8, CYP2C9 activ 0.6, CYP2C19 activ 0.6, CYP2C19 inhib 40 and CYP2C9 inhib 42.
For O=C(CN1C(=O)c2ccccc2S1(=O)=O)NCCC1=CCCCC1 the results were Cav32 inh 1.8.
CCN(CC)CCNC(=O)c1ccc(Cl)c(S(=O)(=O)Nc2ccc(Cl)cc2)c1 was read as Cav32 inh -1.1, CYP2C9 activ 1.1, CYP2C19 activ 1.1, CYP2C19 inhib -8 and CYP2C9 inhib -11.
Screening Cc1ccc2c(CSc3nnc(C4CC4)n3N)cc(=O)oc2c1 returned Cav32 inh 0.14, CYP2C9 activ 0.9, CYP2C19 activ 0.2, CYP2C19 inhib 78* and CYP2C9 inhib 10.
`CCC(C)(C)n1nnnc1C(c1cc2cc(OC)c(OC)cc2[nH]c1=O)N1CCc2ccccc21` (stereo unspecified) gave Cav32 inh -2.8, CYP2C9 activ 0.2, CYP2C19 activ 0.5, CYP2C19 inhib 46 and CYP2C9 inhib 77*.
`O=C(NCc1ccccn1)c1cc2n(n1)C(C(F)(F)F)CC(c1ccco1)N2` (stereo unspecified) gave Cav32 inh 0.59, CYP2C9 activ 1, CYP2C19 activ 0.9, CYP2C19 inhib 7 and CYP2C9 inhib 2.
Screening CCOc1cc(/C=N\NC(=O)c2ccc(NC(=O)CC)cc2)ccc1OC(=O)c1ccccc1 returned Cav32 inh 0.31, CYP2C9 activ 0.9, CYP2C19 activ 1.1, CYP2C19 inhib -6 and CYP2C9 inhib 9.
Screening CCc1nnc(NC(=O)c2c(C)nn(-c3ccccc3)c2Cl)s1 returned Cav32 inh 0.041, CYP2C9 activ 0.7, CYP2C19 activ 1, CYP2C19 inhib 4 and CYP2C9 inhib 26.
For Nc1nnc(Cc2ccc(Cl)c(Cl)c2)s1 the results were Cav32 inh -1.6, CYP2C9 activ 0.9, CYP2C19 activ 0.4, CYP2C19 inhib 58* and CYP2C9 inhib 8.
CCN(CC(=O)Nc1ccc2c(c1)CCC2)Cc1nc2ccccc2c(=O)[nH]1 was read as Cav32 inh -1.9, CYP2C9 activ 0.1, CYP2C19 activ 0.1, CYP2C19 inhib 92* and CYP2C9 inhib 89*.
`CCCN(CCC)CCSc1nc(O)c(C(C)C)c(=O)[nH]1` gave Cav32 inh -2, CYP2C9 activ 1, CYP2C19 activ 1.1, CYP2C19 inhib -6 and CYP2C9 inhib 0.
Screening Cc1ccc2[nH]c(=O)c(CN(Cc3cccs3)Cc3nnnn3Cc3ccccc3)cc2c1 returned Cav32 inh -3.3, CYP2C9 activ 0.4, CYP2C19 activ 0.1, CYP2C19 inhib 93* and CYP2C9 inhib 60*.
For CN(Cc1ccccc1)C(=O)c1cc2ccccc2o1 the results were Cav32 inh -0.68, CYP2C9 activ 0.6, CYP2C19 activ 0.1, CYP2C19 inhib 94* and CYP2C9 inhib 36.
For CCOCc1nnc(NC(=O)CSc2ccccc2)s1 the results were Cav32 inh 0.37, CYP2C9 activ 0.5, CYP2C19 activ 0.5, CYP2C19 inhib 49 and CYP2C9 inhib 51*.
For CCCNC(=O)C1CCN(S(=O)(=O)c2ccc(-c3nn[nH]n3)cc2)CC1 the results were Cav32 inh 0.016, CYP2C9 activ 0.2, CYP2C19 activ 0.6, CYP2C19 inhib 41 and CYP2C9 inhib 83*.
CCOC(=O)c1sc2nccc(N(C)C)c2c1N=CN(C)C was read as Cav32 inh 0.34, CYP2C9 activ 0.9, CYP2C19 activ 1, CYP2C19 inhib 0 and CYP2C9 inhib 11.
For CCCc1c(C)[nH]c2ccc(NC(C)=O)cc2c1=O the results were Cav32 inh -0.18, CYP2C9 activ 0.6, CYP2C19 activ 0.9, CYP2C19 inhib 6 and CYP2C9 inhib 43.
For COc1ccc(N2CCN(C(=O)COc3ccccc3)CC2)cc1 the results were Cav32 inh 0.17, CYP2C9 activ 0.9, CYP2C19 activ 0.9, CYP2C19 inhib 5 and CYP2C9 inhib 9.
`Cc1ccc(-c2nnc3ccc(SCC(=O)N4CCc5ccccc54)nn23)cc1` gave Cav32 inh -0.52, CYP2C9 activ 0, CYP2C19 activ 0.8, CYP2C19 inhib 20 and CYP2C9 inhib 100*.
For NC(=O)c1ccc(N2CCCCC2)c(N2C(=O)C3CC=CCC3C2=O)c1 (stereo unspecified) the results were Cav32 inh -0.024, CYP2C9 activ 0.7, CYP2C19 activ 0.5, CYP2C19 inhib 50* and CYP2C9 inhib 31.
